The results in this text go back to PubChem BioAssay (NCI).

Structures are written as SMILES. About 83,000 compounds went through this panel and 20% of them were active in at least one assay; those are over-represented in the sample as a whole.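 The test compound was applied at a single concentration to cells in 96-well plates for 48 hours, and percent growth was recorded.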 Unmarked numbers belong to inactive results. How the source made its calls: active means growth percent below 10; inactive means the rest.

This assay has as its system SK-MEL-2 melanoma. The experiment in a line: NCI-60 one-dose screen, 48 h (100 = growth as untreated, 0 = no growth, -100 = all killed). Particulars: 10 µM unless noted.
Regarding `O=C(CCCCCCSc1nc(-c2ccc(Cl)cc2)cc(-c2ccc(Cl)cc2)n1)NO`, the growth is 92.7%.
For `O=C1CC(C(F)(F)F)Cc2nc3ccc(Br)cc3cc21` (stereo not given), the growth is 107%.
With `COc1ccc(C2NC(=O)C(C#N)c3c2sc2c(F)cccc32)cc1` (stereo not given), the growth was 60%.
Regarding `CCCCCn1sc(=O)n(Cc2ccc(CNC(=O)OCc3ccc4cccc(O)c4n3)cc2)c1=O`, the growth was 39.3%.
For `O=[N+]([O-])c1cccc(N=NNc2cccc([N+](=O)[O-])c2)c1`, the growth was 104%.
On to `CCN(CC)CCCOc1ccc2c(c1)O/C(=C\c1cccc(OC)c1)C2=O`, for which the growth was 118%.
Consider `O=C(OCc1ccc2c(Cl)cc(Cl)c(O)c2n1)N1CCNCC1`, for which the growth was 59.1%.
`C=CCCCCOc1ccccc1-c1cnc(OCCCCC=C)n1C`: the growth was 46.1%.
For the compound `CSc1nc(=S)c2nc(SC)n(-c3ccccc3)c2[nH]1`, the growth is 83.1%.
Consider `CC1Cc2c(Cl)ncnc2N(C)c2ccc(O)cc21` (stereo not given), for which the growth was 27%.
For `Nc1nc(Nc2ccccc2)c2ncn(Cc3ccc4c(c3)OCO4)c2n1`, the growth was 12.2%.
Take `COc1ccc(-c2cc(-c3ccc(Cl)cc3)nc(SCCCCCCC(=O)NO)n2)cc1`: the growth is 87.1%.
Take `COc1ccc(C(=O)CSc2nccc(Nc3ccc(C(=O)O)cc3)n2)cc1`: the growth is 103%.
Then `CC1(C)OC2[C@@H](CNC(=O)NC(=O)NC(=O)CI)O[C@@H](n3cnc4c(NC(=O)Nc5ccccc5)ncnc43)[C@H]2O1` (stereo not given in full), with 95.4%; and `Cn1cc(-c2noc(-c3cn(C)c4ncc(F)cc34)n2)c2cc(Cl)ccc21`, with 101%.
